The source of these data is PubChem BioAssay (EPA / NIEHS).

The source made the active and inactive calls. How the source made its calls: active means hit-call score of the fitted dose curve at least 0.9, where 1 is the maximum; inactive means score below 0.9.

Read-out in this experiment: Plasminogen activator inhibitor-1 (PAI1), SERPINE1 (gene 5054)
The experiment in a line: BSK_BE3C_PAI1: BioMAP Diversity Plus: BE3C Assay for Plasminogen activator inhibitor-1 (PAI1) Biomarker Activity (AID 2283037). Particulars: primary human bronchial epithelial cells; actives raise or lower the signal. The protocol:
BSK_BE3C is a cell-based, multiplexed-readout assay that uses bronchial epithelial cell, a human lung primary cell, with measurements taken at 24 hours after chemical dosing in a 96-well plate.BSK_BE3C_PAI1 is an assay component measured in the BSK_BE3C assay. It measures PAI-1 antibody related to regulation of gene expression using ELISA technology.Data from the assay component BSK_BE3C_PAI1 was analyzed into 1 assay endpoint. This assay endpoint, BSK_BE3C_PAI1, was analyzed with bidirectional fitting relative to DMSO as the negative control and baseline of activity. Using a type of binding reporter, gain or loss-of-signal activity can be used to understand changes in the signaling as they relate to the gene SERPINE1. Furthermore, this assay endpoint can be referred to as a primary readout, because this assay has produced multiple assay endpoints where this one serves a signaling function. To generalize the intended target to other relatable targets, this assay endpoint is annotated to the cytokine intended target family, where the subfamily is plasmogen activator inhibitor.
The levels of cell surface (or secreted, indicated by the prefix "s") biomarker endpoints were measured by ELISA. Overt cytotoxicity to cells in confluent adherent cultures (all systems other than the BT system) was assessed by measuring total protein levels using sulforhodamine B (SRB) staining in parallel cultures at the time of biomarker measurements, indicated as SRB endpoints. For proliferation assays for adherent cell types, individual cell types are cultured at sub-confluence and relative cell numbers quantified by SRB staining at time points optimized for each system (48 h: 3C and CASM3C systems; 72 h: BT and HDF3CGF systems; 96 h: SAg system). SRB was performed by staining cells with 0.1% SRB after fixation with 10% TCA and reading wells at 560 nm.Viability and proliferation of PBMC (T cells) was quantified by Alamar Blue reduction for the SAg and BT systems. For PBMC viability (referred to as PBMC Cytotoxicity within the assay endpoint names), cells were plated (75,000/well in a 96-well plate) and then chemical samples added for 1 h before addition of activators, SEB and TSST-1 (20 ng/mL final concentration each). Cells were incubated for 90 h. Then, Alamar Blue (20 uL/well) (Invitrogen, Cat DAL1100) was added for 6 h, and the plates were read with a fluorescence microplate reader at 546/580 nm (excitation/emission). For PBMC proliferation, cells were plated and activated as above but incubated for only 16 h prior to addition of Alamar Blue. Plates were read after 6 h.
`O=C(O)c1ccccc1C(=O)OCc1ccccc1`: the outcome was inactive.

Regarding `COc1cccc([C@H](O)C2CCN(CCc3ccc(F)cc3)CC2)c1OC`, the outcome was inactive.

In the case of `O=C(OCCCCCCOC(=O)c1ccccc1)c1ccccc1`, the outcome was inactive.

Consider `C[C@]12CC[C@@H]3c4ccc(O)cc4CC[C@H]3[C@@H]1CCC2=O`, for which the result was inactive.

For `O=C(O)Cn1c(=O)n(Cc2ccc(Br)cc2F)c(=O)c2ccc(Cl)cc21`, the outcome was inactive.

Turning to `CCN(CC)C(=O)c1cc(S(=O)(=O)Cc2ccccc2)c(N2CCC(c3ccccc3)CC2)cc1N(CC)CCN(C)C`, the AC50 was 7.91 µM (active).

In the case of `CN(C[C@@H](CC[N+]12CCC(C3CCCCC3)(CC1)CC2)c1ccc(Cl)c(Cl)c1)C(=O)c1cc(C(F)(F)F)cc(C(F)(F)F)c1`, the half-maximal activity concentration (AC50) is 12.5 µM (active).

Turning to `NCc1cccc(C2CCN(C(=O)c3ccc(C#Cc4ccccc4F)o3)CC2)c1`, the half-maximal activity concentration (AC50) is 13.8 µM (active).

As to `CN1C(=O)CC[C@H]1c1cccnc1`, the result was inactive.

On to `Cc1occc1C(=O)Nc1ccc(C(=O)N2CCC(F)(F)/C(=C\C(=O)N3CCC(N4CCCCC4)CC3)c3ccccc32)cc1`, for which the result was inactive.

Turning to `CCCCOC(=O)CC(CC(=O)OCCCC)(OC(C)=O)C(=O)OCCCC`, the outcome was inactive.

Consider `O=CCCCC=O`, for which the AC50 was 32.8 µM (active).

In the case of `O=C1O[C@H]([C@@H](O)CO)C(O)=C1O`, the result was inactive.

As to `c1ccc(C[n+]2cccc3ccccc32)cc1`, the result was inactive.

Take `Oc1ccc2ccccc2c1`: the result was inactive.

For the compound `CCCCCCCCN(C)CCCCCCCC`, the outcome was inactive.

On to `CN(C)c1ccc(C(=C2C=CC(=[N+](C)C)C=C2)c2ccc(N(C)C)cc2)cc1`, for which the AC50 was 0.228 µM (active).

On to `Cc1c2ccccc2c(C)c2c1ccc1ccccc12`, for which the AC50 is 29 µM (active).

As for `c1ccc2n[nH]nc2c1`, the outcome was inactive.

`CC(C)(O)c1ccc(CNC(=O)c2cccnc2Oc2ccc3nonc3c2)cc1`: the outcome was inactive.

With `O=C1c2ccccc2C(=O)N1CCc1noc(-c2ccc(CN3CCCCCC3)s2)n1`, the outcome was inactive.

For `CCCOC(=O)c1cc(O)c(O)c(O)c1`, the outcome was inactive.

Regarding `CC(C)(c1cc(Br)c(O)c(Br)c1)c1cc(Br)c(O)c(Br)c1`, the AC50 is 4.89 µM (active).

For `CC1=CC(=O)/C(=C(/C)O)C(=O)O1`, the result was inactive.

With `CC[C@@H]1C[C@H](N(Cc2cc(C(F)(F)F)cc(C(F)(F)F)c2)C(C)=O)c2cc(C(F)(F)F)ccc2N1C(=O)OC(C)C`, the result was inactive.

For `CO[C@H]1/C=C/O[C@@]2(C)Oc3c(C)c(O)c4c(O)c(c(/C=N/N5CCN(C)CC5)c(O)c4c3C2=O)NC(=O)/C(C)=C\C=C\[C@H](C)[C@H](O)[C@@H](C)[C@@H](O)[C@@H](C)[C@H](OC(C)=O)[C@@H]1C`, the result was inactive.

For `CC1(C)NC(=O)N(c2ccc([N+](=O)[O-])c(C(F)(F)F)c2)C1=O`, the outcome was inactive.

With `CCO[Si](CCCNC(N)=O)(OCC)OCC`, the outcome was inactive.

`CCCCCCCCCCCC[N+](C)(C)C`: the half-maximal activity concentration (AC50) was 21.9 µM (active).

With `O=C=NCCCCCCN=C=O`, the outcome was inactive.

For the compound `Cc1cc(F)ccc1-c1cc(N2CC[C@@H](O)[C@H]2CO)ncc1N(C)C(=O)C(C)(C)c1cc(C(F)(F)F)cc(C(F)(F)F)c1`, the AC50 was 13 µM (active).

On to `Cc1oc2c(NC(=O)c3c(Cl)cccc3Cl)cccc2c1C(C)(C)O`, for which the result was inactive.

With `O=C(Nc1ccc(Cl)cc1)Nc1ccc(Cl)c(Cl)c1`, the half-maximal activity concentration (AC50) was 1.11 µM (active).

As for `CCOC(=O)O[C@H](C)OC(=O)c1ccc2c(c1)cc(C(=O)NC1CCN(C(C)C)CC1)n2Cc1cc(-c2ccc(Cl)s2)on1`, the concentration at half-maximal activity (AC50) is 12.1 µM (active).

Turning to `Cc1ccc2oc(CN(Cc3ccccc3)C(=O)Nc3c(F)cc(F)cc3F)c(-c3ccc(Cl)cc3)c2c1`, the result was inactive.

`CCCCOC(=O)c1ccc(O)cc1`: the result was inactive.

For the compound `CC(C)(C)c1cc(/C=C2\SC(N)=NC2=O)cc(C(C)(C)C)c1O`, the result was inactive.

Take `CCCCCc1ccc(N)cc1`: the result was inactive.

Take `O=c1c(-c2ccc(O)cc2)coc2cc(O)cc(O)c12`: the result was inactive.

In the case of `CN1C(=O)N(c2ccccc2Br)Cc2cnc(Nc3ccc4c(c3)OCC(CO)O4)nc21` (stereo not given), the concentration at half-maximal activity (AC50) is 1.63 µM (active).
